Reference: the supplement of paper PMC8866396
± gives the standard deviation of the averaged measurements.

Tests used:
IL-6-GFP PC-9GR = assay: cell viability (CCK-8 OD) relative to DMSO control (fraction of control); higher = more viable cells; settings: compound concentration: 10 uM; treatment time: 48 h
Outline: (§1)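 A purchased 510-compound library was screened at a final 10 μM for 48 h against PC-9 and PC-9GR lung cancer cells overexpressing IL-6-GFP via a lentiviral construct, seeded at 3000 cells/well in 96-well plates. GFP imaging was done on a parallel plate set. For viability, CCK-8 absorbance was recorded and each well's optical density was divided by that of the vehicle control well. There were two independent replicates.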

IL-6-GFP PC-9 = assay: as above; settings: compound concentration: 10 uM; treatment time: 48 h
Outline: as §1

**Q.** Which results are given for `O=C(O)c1ccccc1OP(=O)(O)O` [Fosfosal]?
**A.** cell viability (IL-6-GFP PC-9GR): 0.943 ± 0.088; cell viability (IL-6-GFP PC-9): 1.01 ± 0.21

**Q.** `CC(C(=O)O)c1ccc2c(c1)CC(=O)c1ccccc1S2` (centres undefined) [Zaltoprofen] was tested. Which cell viability (IL-6-GFP PC-9GR) did it give?
**A.** The cell viability was 0.953 ± 0.054.

**Q.** What about the cell viability (IL-6-GFP PC-9) of the same molecule?
**A.** The cell viability was 0.542 ± 0.067.

**Q.** Which cell viability (IL-6-GFP PC-9GR) does the source give for `O=C(/C=C/c1ccc(O)c(O)c1)OC(Cc1ccc(O)c(O)c1)C(=O)O` (centres undefined) [Rosmarinic acid] here?
**A.** Its cell viability is 1.12 ± 0.24.

**Q.** What about the cell viability (IL-6-GFP PC-9) of the same molecule?
**A.** The cell viability was 1.14 ± 0.059.

**Q.** What does the source list for `CNC(=NC#N)NCCSCc1nc[nH]c1C` [Cimetidine]?
**A.** cell viability (IL-6-GFP PC-9GR): 1.56 ± 0.74; cell viability (IL-6-GFP PC-9): 1.15 ± 0.23

**Q.** For `CC(=O)OCC1OC(n2ccc(=O)[nH]c2=O)C(OC(C)=O)C1OC(C)=O` (centres undefined) [uridine triacetate], which cell viability (IL-6-GFP PC-9GR) is on record?
**A.** The cell viability was 1.59 ± 0.3.

**Q.** And the cell viability (IL-6-GFP PC-9)?
**A.** Its cell viability is 1.175 ± 0.0034.

**Q.** For `Cn1c(=O)cc(N2CCCC(N)C2)n(Cc2cc(F)ccc2C#N)c1=O` (centres undefined) [Trelagliptin], which cell viability (IL-6-GFP PC-9GR) is on record?
**A.** Its cell viability is 1.09 ± 0.15.

**Q.** And the cell viability (IL-6-GFP PC-9)?
**A.** The cell viability was 1.33 ± 0.49.

**Q.** What does the source list for `CC12C=CC(=O)C=C1CCC1C3CC(O)C(O)(C(=O)CO)C3(C)CC(O)C12F` (centres undefined) [Triamcinolone]?
**A.** cell viability (IL-6-GFP PC-9GR): 1.06 ± 0.13; cell viability (IL-6-GFP PC-9): 0.805 ± 0.086

**Q.** What does the source list for `CNC1CCC(c2ccc(Cl)c(Cl)c2)c2ccccc21.Cl` (centres undefined) [Sertraline HCl]?
**A.** cell viability (IL-6-GFP PC-9GR): 0.338 ± 0.063; cell viability (IL-6-GFP PC-9): 0.664 ± 0.35

**Q.** Which cell viability (IL-6-GFP PC-9GR) does the source give for `CCC(=O)NS(=O)(=O)c1ccc(-c2c(-c3ccccc3)noc2C)cc1` [Parecoxib] here?
**A.** The cell viability was 1.06 ± 0.1.

**Q.** What about the cell viability (IL-6-GFP PC-9) of the same molecule?
**A.** Its cell viability is 1.26 ± 0.014.

**Q.** Which cell viability (IL-6-GFP PC-9GR) does the source give for `O=C(O)CCCCC1CCSS1` (stereo not drawn) [(+)-α-Lipoic acid] here?
**A.** The cell viability was 1.26 ± 0.2.

**Q.** And the cell viability (IL-6-GFP PC-9)?
**A.** Its cell viability is 1.21 ± 0.024.

**Q.** For `CC(C)(O)c1ccccc1CCC(SCC1(CC(=O)O)CC1)c1cccc(/C=C/c2ccc3ccc(Cl)cc3n2)c1` (centres undefined) [Montelukast], which cell viability (IL-6-GFP PC-9GR) is on record?
**A.** Its cell viability is 1.11 ± 0.26.

**Q.** What about the cell viability (IL-6-GFP PC-9) of the same molecule?
**A.** Its cell viability is 0.934 ± 0.32.

**Q.** How did the cell viability (IL-6-GFP PC-9GR) turn out when `CCOC(=O)c1ccc(OC(=O)CCCCCNC(=N)N)cc1.CS(=O)(=O)O` [Gabexate Mesylate] was run?
**A.** Its cell viability is 1.14 ± 0.069.

**Q.** And the cell viability (IL-6-GFP PC-9)?
**A.** The cell viability was 0.801 ± 0.071.
